The values that follow come from PubChem BioAssay AID624330 (Southern Research Specialized Biocontainment Screening …, 2012).

The whole screen tested about 340,000 compounds, of which about 2,100 (0.62%) were called active. These entries were drawn from the full list. Results with a measured potency or affinity are listed apart. Values without a mark were called inactive.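 How the source made its calls: active means first-screen hits whose inhibition reached a set limit at any dose in the follow-up dose series; inconclusive means inhibition above the set first-screen limit but never retested; inactive means the rest.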

Sequence of Rac GTPase-activating protein 1 (Homo sapiens) (Q9H0H5 whole entry, looked up): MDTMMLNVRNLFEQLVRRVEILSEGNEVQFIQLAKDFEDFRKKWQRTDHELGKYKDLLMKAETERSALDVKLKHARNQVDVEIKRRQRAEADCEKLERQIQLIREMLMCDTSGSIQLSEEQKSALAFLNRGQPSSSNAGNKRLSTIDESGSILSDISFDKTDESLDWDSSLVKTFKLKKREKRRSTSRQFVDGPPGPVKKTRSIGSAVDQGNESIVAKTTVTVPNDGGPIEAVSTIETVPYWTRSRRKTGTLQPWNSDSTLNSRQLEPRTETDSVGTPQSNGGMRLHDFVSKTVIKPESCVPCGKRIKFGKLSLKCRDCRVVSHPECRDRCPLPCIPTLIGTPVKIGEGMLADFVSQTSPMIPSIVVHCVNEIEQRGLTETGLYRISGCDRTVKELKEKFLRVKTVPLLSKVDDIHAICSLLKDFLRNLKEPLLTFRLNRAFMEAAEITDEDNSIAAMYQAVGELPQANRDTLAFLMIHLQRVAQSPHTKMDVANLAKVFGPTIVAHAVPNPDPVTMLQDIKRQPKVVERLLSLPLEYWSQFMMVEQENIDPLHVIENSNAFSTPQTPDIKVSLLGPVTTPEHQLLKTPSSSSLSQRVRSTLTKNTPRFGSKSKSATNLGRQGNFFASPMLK

The experiment has as its target Rac GTPase-activating protein 1 (Homo sapiens) (UniProt Q9H0H5). In words: blockers of MgcRacGAP-driven Rac1 GTP hydrolysis – biochemical, ADP Hunter fluorescence, primary and confirmatory, confirmation (AID 624330).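 Further: fluorescence reports GDP produced by GAP-driven GTP hydrolysis.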 The conditions noted are these: MgcRacGAP-stimulated Rac1 GTP hydrolysis, at 30 µM, hits give high values, GST-tagged Rac1 F28L mutant substrate.
In the case of `CCOc1ccc(-c2csc(NC(=O)c3cccc(N4C(=O)CCC4=O)c3)n2)cc1`, the inhibition is 1.94%. In the case of `COc1ccc(Cl)cc1NC(=O)NN1CCN(C)CC1` it was 9.05%; in that of `COc1cccc(-c2c(C(=O)N/N=C(\C)c3ccco3)nnn2-c2nonc2N)c1`, 3.24%; in that of `Cc1nnc(C)n1/N=C/c1cccs1`, 17.6%.

Consider `S=c1[nH]nc(-c2cccnc2)n1/N=C/c1ccc(Br)s1`, for which the inhibition is 8.12%. The same measure for `O=[N+]([O-])c1ccc(/C=N/n2c(-c3cccnc3)n[nH]c2=S)cc1`: 14.5%; for `Cc1ccc(/C=N/n2c(C)nnc2C)s1`: 5.21%. `c1cncc(-c2nnc3n2N=C(c2cccs2)CS3)c1`: the inhibition is 7.37%.

In the case of `Cc1ccc(-c2n[nH]c(=S)n2/N=C/c2cccs2)cc1`, the inhibition is 25.8%. The same measure for `C(=N\N=C\c1cccs1)/c1cccs1`: 3.75%; for `Cc1nnc(C)n1/N=C/c1cccc([N+](=O)[O-])c1`: 0.71%; for `O=C(CCNC(=O)c1ccco1)NCc1ccc(C(=O)O)cc1`: 10.3%.

Take `O=C(NCc1cccnc1)c1ccc([N+](=O)[O-])cc1`: the inhibition is 6.96%. The same measure for `CC1(C)CC(=O)C2=C(C1)NC(SCC(N)=O)=C(C#N)C21CCCCC1`: 7.26%; for `Cc1ccccc1OCCn1cnc2c(N)ncnc21`: -13%; for `Cc1ccccc1OCCn1c(S(=O)(=O)O)nc2c(N)ncnc21`: 9.98%. Turning to `CCOc1ccc(OCCn2c(S(=O)(=O)O)nc3c(N)ncnc32)cc1`, the inhibition was 12.6%.

For the compound `CC(C)Oc1ccc(OCCn2c(S(=O)(=O)O)nc3c(N)ncnc32)cc1`, the inhibition was 2.7%. The same measure for `CN1CCN(C(=O)CSc2cc(=O)n(C)c3ccccc23)CC1`: 6.45%; for `CCOC(=O)N1CCC(NC(=O)C(CC(C)C)NC(=O)C2CCCCC2)CC1` (stereo not drawn): 9.57%. Take `Cc1ccc(S(=O)(=O)N2CCC(C(=O)NCCc3ccccn3)CC2)cc1`: the inhibition was -0.14%.

In the case of `COc1cc(/C=C2/SC(=S)N(Cc3ccccc3)C2=O)cc(Cl)c1O`, the inhibition was 10%.

Take `COc1ccc(Br)cc1C(=O)NC(=S)Nc1ccc(Cl)c(C(=O)O)c1`: the inhibition is 5.62%. For the compound `COc1ccc(/C=C2\SC(N)=NC2=O)cc1Cl`, the inhibition was 1.73%. In the case of `COc1ccc(Br)cc1/C=C/C(=O)NC(=S)Nc1ccc(Cl)c(C(=O)O)c1`, the inhibition was 6.62%. In the case of `COc1cc(/C=C2\SC(c3ccccc3)=NC2=O)cc(Cl)c1O` it was 27.3%; in that of `COc1cc(/C=C2\SC(N)=NC2=O)cc(Br)c1O`, 29.2%; in that of `CC1CCCCN1C(=O)c1ccc(CS(=O)(=O)Cc2ccccc2)cc1` (stereo not drawn), 8.5%.

As for `CCN1CCN(C(=O)c2[nH]c3ccc(OC)cc3c2C)CC1`, the inhibition is 6.11%. In the case of `Cc1ccc(S(=O)(=O)NCCc2c[nH]c3ccccc23)cc1` it was 4.49%; in that of `COc1ccc(CCNC(=O)CCn2c(=O)c3cccn3c3ccc(F)cc32)c(OC)c1OC`, 12.9%; in that of `O=C1NCC(COc2cccc3ccccc23)O1` (stereo not drawn), -1.12%. The same measure for `Cn1c(O)c(N=NC(=O)CNC(=O)c2cccnc2)c2ccccc21`: 4.23%. `CCN1C[C@@H]2[C@@H]3C(=O)N(Cc4ccccc4)C(=O)[C@@H]3[C@](C)(C1=O)N2C(=O)c1ccc(Br)cc1`: the inhibition is 7.24%. For the compound `O=C(CNC(=O)c1ccc(Br)o1)Nc1ccc(F)c(S(=O)(=O)N2CCOCC2)c1`, the inhibition is 5.58%. The same measure for `Clc1ccc(C=NN2CCCCCC2)cc1`: -2.87%; for `Clc1ccc(/C=N/N2CCCCC2)cc1`: 7.04%; for `CCOc1ccc(NC(=O)C(C)Oc2ccccc2C(=O)Nc2ccc(C)c(Cl)c2)cc1` (stereo not drawn): 5.67%. The same measure for `CC1(NC(=O)NCc2ccccc2)CCS(=O)(=O)C1` (stereo not drawn): 10.2%; for `O=C(c1cccc(Cl)c1)N1CCC(c2nc3ccccc3[nH]2)CC1`: 9.71%. The same measure for `O=NC1=C(c2c(O)[nH]c3ccccc23)CCCC1`: 5.2%; for `O=C1C(c2c(O)[nH]c3ccccc23)=Nc2ccccc21`: 8.12%.

Consider `Cc1ccc(NC(=O)COc2nc(C)cs2)cc1`, for which the inhibition is 4.7%. In the case of `CC(=O)C[C@H](O)CC(=O)[C@H]1OC(=O)CC/C=C\Cc2ccccc21` it was 5.25%; in that of `COc1ccc(CNCc2ccccc2C(F)(F)F)cc1`, 29.7%. The same measure for `COc1cc(CNCc2cccc3ccccc23)cc(OC)c1`: 25.2%; for `COc1cc(CNCc2ccc(OC)c(OC)c2OC)cc(OC)c1`: 15.6%. For the compound `COc1cc(CNCc2ccc(C)cc2)cc(OC)c1OC`, the inhibition was 22.2%. The same measure for `CCCCn1c(N)c(N(CC(C)C)C(=O)c2cccc(S(=O)(=O)N(C)c3ccccc3)c2)c(=O)[nH]c1=O`: 5.29%. Regarding `CCOC(=O)CC(NC(=O)c1ccccc1)c1ccc(OC)cc1` (stereo not drawn), the inhibition was 3.97%. Turning to `COCCNC(=O)c1cccc(OC2CCN(Cc3ccccc3OCCO)CC2)c1`, the inhibition is 11.3%. For the compound `O=C(NC(=S)N1CCCCCC1)c1ccccc1`, the inhibition is 2.51%.

`COc1c(O)cc2oc(-c3ccc(O)cc3)cc(=O)c2c1O`: the inhibition is 10.2%. In the case of `COc1cc2oc(-c3ccc(O)cc3)cc(=O)c2c(O)c1OC`, the inhibition was 18.1%. In the case of `CS(=O)(=O)N(Cc1ccco1)CC(O)Cn1cc(C=O)c2ccccc21` (stereo not drawn) it was 8.31%; in that of `COc1ccc(Cl)cc1NC(=O)CN(C)C1CCS(=O)(=O)C1` (stereo not drawn), 6.99%. Take `CCN(CC(=O)Nc1cc(C)c(Cl)cc1OC)CC(=O)NC1CCS(=O)(=O)C1` (stereo not drawn): the inhibition is 8.4%. In the case of `COCCNC(=O)CSc1ncnc2sc(-c3ccccc3)cc12` it was 6.39%.

Regarding `COCCn1c(=NC(=O)c2ccc(S(=O)(=O)N3CCOCC3)cc2)sc2cc(S(N)(=O)=O)ccc21`, the inhibition was 8.39%. Turning to `FC(F)(F)c1cnc2c(-c3ccc(Cl)cc3Cl)noc2c1`, the inhibition was 10.7%. For `CO/N=C/C(C(C)=O)C(=O)Nc1ccc(Cl)cc1Cl` (stereo not drawn), the inhibition was 1.68%. In the case of `CC(=O)c1cccc(NC(=O)Nc2c(C)nn(C)c2C)c1` it was 6.89%. `Nc1nc(-c2ccccc2)c(-c2ccccc2)s1`: the inhibition was 10.3%. In the case of `Cc1ccc(-c2nc(N)sc2-c2ccccc2)cc1C` it was 8.82%; in that of `O=S(=O)(NCCCN1CCOCC1)c1ccc(Cl)s1`, 1.35%; in that of `O=C(Nc1ccccc1O)c1ccc(C(=O)c2ccccc2)o1`, 3.33%.

Consider `COc1ccc(NC(=O)c2ccc(C(=O)c3ccccc3)o2)cc1`, for which the inhibition was 1.49%. `COc1ccc(N/C(C)=C/C(=O)c2ccccc2)cc1`: the inhibition was 10.4%. Turning to `C/C(=C\C(=O)c1cccnc1)Nc1ccc(C(=O)O)cc1`, the inhibition is -0.69%. For `C/C(=C\C(=O)c1ccccc1)Nc1ccc(Cl)c(Br)c1`, the inhibition was 6.98%. In the case of `CC(=O)Nc1ccc(N/C(C)=C/C(=O)c2cccnc2)cc1` it was -2.43%; in that of `CCN(CC(=O)NCc1ccc(Cl)cc1)C(=O)Cc1ccc(OC)cc1`, 5.69%. The same measure for `Cc1cc(C(=O)Nc2ccccc2[N+](=O)[O-])cs1`: 0.21%. `CCOc1ccc(NC(=O)CN(C)C(=O)c2ccc(N3CCCCCC3)c([N+](=O)[O-])c2)cc1OCC`: the inhibition is 3.24%. Regarding `CCOC(=O)c1ccc2ncc(C(=O)OCC)c(NCCN(C)C)c2c1`, the inhibition was -0.66%. `Cc1cc(NCCO)c2cc(O)ccc2n1`: the inhibition was 15%. The same measure for `CN(C)CCNc1ccc(-c2nn(C)c(=O)c3ccccc23)cc1[N+](=O)[O-]`: 3.29%; for `CCN(CC)CCCNC(=O)c1cc(-c2ccc(O)cc2)on1`: 25.9%.

In the case of `CCOC(=O)c1cnc2ccc(Cl)cc2c1NCCN(C)C`, the inhibition was 14.5%.

Consider `CCN(CC)CCCNc1ncnc2ccccc12`, for which the inhibition is 8.44%. Consider `COC(=O)c1ccccc1NC(=O)c1sc(Cl)nc1C`, for which the inhibition is 6.47%.

As for `O=C1C=CC(=O)C(CNc2ccc(C(=O)OCc3ccccc3)cc2)=C1`, the inhibition was 19.7%. The same measure for `Fc1ccc(-c2nnc(N3CCOCC3)c3ccccc23)cc1F`: 10.8%; for `COC(=O)C(Cc1ccccc1)NC(=O)CNS(=O)(=O)c1ccc(Br)cc1` (stereo not drawn): -0.24%; for `CC[N+](CC)(CC)CCOc1ccc(/C=C/c2ccccc2)cc1`: 9.54%. The same measure for `CCCCOc1cccc(C(=O)O)c1`: 4%; for `CCOc1ccc2c(c1)C(=O)c1cc(OCC(=O)O)ccc1-2`: 13.8%; for `Cc1cc(OCCCCOc2ccc(S(N)(=O)=O)c(C)c2)ccc1S(N)(=O)=O`: 6.93%. The same measure for `O=C(c1ccc(Cl)c(S(=O)(=O)N2CCCCCC2)c1)N1CCCC(C(F)(F)F)C1` (stereo not drawn): 1.91%; for `COc1cccc(C(=O)NC2CCCc3ccccc32)c1` (stereo not drawn): 11.4%; for `CSc1nsc2nc(=O)c(/C=C3\C=Nc4ccccc43)c(N)n12`: 1.86%. Turning to `Oc1nc(Nc2ccc(F)cc2)sc1/C=C1\C=Nc2ccccc21`, the inhibition was 10.4%. In the case of `O=c1[nH]c(=S)[nH]c(O)c1/C=C1\C=Nc2ccccc21` it was -1.08%; in that of `Cn1c(O)c(/C=C2\C=Nc3ccccc32)sc1=Nc1ccc(C(=O)O)cc1`, 7.27%.

Consider `CC(=O)c1ccc(-n2c(CCC(=O)O)ccc2-c2ccc(Br)cc2)cc1`, for which the inhibition is 11.4%. Consider `CCCN(CC(=O)Nc1cccc(Br)c1)CC(=O)Nc1ccc(F)c(F)c1F`, for which the inhibition was 8.26%. In the case of `CCc1ccccc1S(=O)(=O)Cc1ccc(C(=O)NCc2cccs2)o1` it was 1.89%; in that of `O=C(CN(CC1CCCO1)C(=O)Cn1nnc(-c2ccc(F)cc2)n1)NC1CCCCC1` (stereo not drawn), 3.03%.

One may read the inhibition as the change of the read-out against control, counted positive when it falls.
